According to PubChem BioAssay (NCATS):
A number with no mark means an inactive call. Results filed as inconclusive are left out. A call without a number means that no potency is given here. Active and inactive are the calls of the source. Unless noted, the call rests on the fitted dose curve; in most records, active means well fitted curve in the direction sought with a large enough effect; inconclusive means small, poorly fitted or top-dose-only effect, or another doubt; inactive means no such curve, though single readings can be large; an effect the other way counts as inactive or inconclusive.

Experiments:
[1] = biological target: Cytochrome P450 1A2 (Homo sapiens) (UniProt P05177); test: p450-cyp1a2 (AID 410; calls by dose curve; further: potency means the concentration at half of the fitted maximal effect)
Cytochrome P450 1A2 (Homo sapiens), sequence (P05177 whole entry, looked up): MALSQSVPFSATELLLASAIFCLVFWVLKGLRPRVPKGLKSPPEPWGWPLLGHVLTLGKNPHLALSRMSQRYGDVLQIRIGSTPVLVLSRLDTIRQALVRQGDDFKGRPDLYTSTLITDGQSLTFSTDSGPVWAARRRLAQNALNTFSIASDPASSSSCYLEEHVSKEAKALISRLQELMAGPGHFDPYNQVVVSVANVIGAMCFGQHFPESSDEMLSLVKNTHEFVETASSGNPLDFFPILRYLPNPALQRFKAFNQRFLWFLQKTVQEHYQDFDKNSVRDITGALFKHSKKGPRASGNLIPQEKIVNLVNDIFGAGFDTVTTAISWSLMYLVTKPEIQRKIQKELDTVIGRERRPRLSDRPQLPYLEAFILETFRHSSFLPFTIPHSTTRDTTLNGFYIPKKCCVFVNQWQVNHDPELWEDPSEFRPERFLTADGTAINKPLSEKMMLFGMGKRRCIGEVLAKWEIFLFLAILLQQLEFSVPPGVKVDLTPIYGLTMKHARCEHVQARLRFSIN
Method in brief: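 Human CYP1A2 (20nM) demethylated Luciferin-ME at its Km (100uM) in 100mM KPO4. After 10 min compound preincubation, NADPH regeneration ran the reaction 60 min at room temperature. Luciferin was read by luminescence, normalized to 57 uM furafylline.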

[2] = biological target: Glucocorticoid receptor (Homo sapiens) (UniProt P04150); test: GR-GFP Redistribution (AID 450;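 active means compounds whose dose series gives a full or clear partial fitted curve of increased nuclear translocation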; further: potency means the concentration at half of the fitted maximal effect); conditions: U2OS GR-GFP nuclear translocation, laser cytometry, 2 h
Glucocorticoid receptor (Homo sapiens), sequence (P04150 whole entry, looked up, the tested form may be a part): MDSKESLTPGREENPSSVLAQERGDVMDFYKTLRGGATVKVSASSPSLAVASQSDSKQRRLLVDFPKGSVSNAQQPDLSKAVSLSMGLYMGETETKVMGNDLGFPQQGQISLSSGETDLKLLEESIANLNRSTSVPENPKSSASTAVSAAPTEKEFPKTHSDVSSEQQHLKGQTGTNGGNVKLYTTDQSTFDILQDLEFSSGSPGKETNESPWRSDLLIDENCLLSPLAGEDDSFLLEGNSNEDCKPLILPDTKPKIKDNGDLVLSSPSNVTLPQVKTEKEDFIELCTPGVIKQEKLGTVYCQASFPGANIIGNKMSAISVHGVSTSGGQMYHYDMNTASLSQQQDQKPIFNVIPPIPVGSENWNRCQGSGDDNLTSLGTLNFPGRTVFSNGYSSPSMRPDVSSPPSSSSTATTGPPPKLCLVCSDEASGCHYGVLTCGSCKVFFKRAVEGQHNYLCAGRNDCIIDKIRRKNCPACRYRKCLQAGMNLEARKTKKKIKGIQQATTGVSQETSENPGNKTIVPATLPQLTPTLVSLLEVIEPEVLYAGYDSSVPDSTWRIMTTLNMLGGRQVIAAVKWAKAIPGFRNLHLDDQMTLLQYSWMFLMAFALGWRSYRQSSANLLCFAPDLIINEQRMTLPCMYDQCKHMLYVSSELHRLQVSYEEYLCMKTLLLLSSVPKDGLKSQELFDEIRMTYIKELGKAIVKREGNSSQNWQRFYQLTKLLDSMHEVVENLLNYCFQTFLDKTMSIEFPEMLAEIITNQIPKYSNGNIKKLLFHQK

[3] = biological target: Glucocorticoid receptor (Homo sapiens) (UniProt P04150); test: GR-EFC Redistribution (AID 451; calls by dose curve; further: potency means the concentration at half of the fitted maximal effect); conditions: CHO-K1 GR-EFC translocation, beta-gal luminescence, 2 h
Method in brief: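 CHO-K1 cells expressing nuclear EA and GR-ED fragments of b-gal; compounds titrated up to 46 uM final, 2 h at 37 C. GR nuclear translocation read as complemented b-gal luminescence after 1 h RT detection.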

[4] = biological target: Mitogen-activated protein kinase 10 (Mus musculus) (UniProt Q61831); test: JNK3 AlphaScreen Assay (AID 530; active means well fitted curve in either direction with a large enough effect, not every such curve was filed as active;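 further: kinase came from lysate of stimulated human HepG2 cells; signal reports phosphorylation of biotinylated GST-cJun 1-79 at Ser73 with 10 µM ATP; series mostly up to about 57 µM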)
Method in brief: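 qHTS format: compounds tested as titrations against IL-1beta/TNF-alpha-activated HepG2 lysate JNK3 with biotin-GST-cJun substrate and 10 uM ATP at room temperature. Loss of anti-phospho-cJun AlphaScreen signal indicates inhibition.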

[5] = biological target: 3',5'-cyclic-AMP phosphodiesterase 4B (Homo sapiens) (UniProt Q07343); test: qHTS Assay for Inhibitors of PDE-IV (AID 607; active means well fitted activation curve with a large enough effect in the main read-out, with a control signal flat, not every such curve was filed as active)
3',5'-cyclic-AMP phosphodiesterase 4B (Homo sapiens), sequence (Q07343 whole entry, looked up): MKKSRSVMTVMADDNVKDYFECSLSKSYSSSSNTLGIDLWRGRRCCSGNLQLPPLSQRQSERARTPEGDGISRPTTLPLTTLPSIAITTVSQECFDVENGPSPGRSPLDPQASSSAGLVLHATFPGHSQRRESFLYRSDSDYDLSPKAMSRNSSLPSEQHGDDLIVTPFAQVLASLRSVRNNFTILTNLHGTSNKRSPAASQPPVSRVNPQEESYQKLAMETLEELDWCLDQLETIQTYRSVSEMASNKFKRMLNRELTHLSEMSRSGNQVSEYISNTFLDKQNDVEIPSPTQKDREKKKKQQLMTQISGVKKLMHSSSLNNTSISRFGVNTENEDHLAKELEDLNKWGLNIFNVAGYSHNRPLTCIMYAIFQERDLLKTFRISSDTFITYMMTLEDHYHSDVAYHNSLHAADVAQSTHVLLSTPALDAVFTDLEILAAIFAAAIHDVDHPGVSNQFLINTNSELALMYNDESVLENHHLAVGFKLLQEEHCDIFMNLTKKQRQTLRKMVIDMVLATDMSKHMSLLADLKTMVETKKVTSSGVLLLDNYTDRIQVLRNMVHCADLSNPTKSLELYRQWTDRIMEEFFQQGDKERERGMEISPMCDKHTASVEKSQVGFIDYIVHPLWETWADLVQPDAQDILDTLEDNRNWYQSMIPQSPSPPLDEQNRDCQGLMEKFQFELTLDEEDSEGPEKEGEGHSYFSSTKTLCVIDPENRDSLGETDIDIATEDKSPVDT
Method in brief: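 HEK293 ACTOne cells with CNG channel (1000/well), endogenous PDE4; membrane potential dye, compounds up to 22.9 uM final. Fluorescence Ex 535/Em 590; RO 20-1724 (100 uM final) as reference.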

[6] = biological target: Cytochrome P450 2C9 (Homo sapiens) (UniProt P11712); test: qHTS Assay for Inhibitors and Substrates of Cytochrome P450 2C9 (AID 883); further: nearly all actives have a fitted effect of over 60% in size
Cytochrome P450 2C9 (Homo sapiens), sequence (P11712 whole entry, looked up): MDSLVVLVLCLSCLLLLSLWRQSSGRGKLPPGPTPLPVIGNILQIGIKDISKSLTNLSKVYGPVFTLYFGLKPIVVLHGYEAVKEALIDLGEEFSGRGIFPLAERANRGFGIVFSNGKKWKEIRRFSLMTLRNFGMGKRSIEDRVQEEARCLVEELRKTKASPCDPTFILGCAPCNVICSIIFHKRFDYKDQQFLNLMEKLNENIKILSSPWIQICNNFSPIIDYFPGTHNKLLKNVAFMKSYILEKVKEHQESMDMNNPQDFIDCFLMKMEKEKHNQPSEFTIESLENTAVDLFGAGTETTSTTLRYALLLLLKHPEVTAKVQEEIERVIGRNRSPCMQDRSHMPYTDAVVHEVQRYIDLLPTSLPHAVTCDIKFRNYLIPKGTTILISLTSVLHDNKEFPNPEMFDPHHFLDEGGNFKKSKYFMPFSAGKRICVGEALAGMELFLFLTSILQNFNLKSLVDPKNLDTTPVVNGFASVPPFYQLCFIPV
Method in brief: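 10nM CYP2C9 + 100uM Luciferin-H (=KM), 25mM KPO4; cpd 10 min 37C; NADPH regen, 60 min 37C; stop/detect with P450 Glo-Buffer 20 min; luminescence. Norm. to 57uM sulphaphenazole as full inhibition.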

[7] = biological target: Cytochrome P450 2D6 (Homo sapiens) (UniProt P10635); test: qHTS Assay for Inhibitors and Substrates of Cytochrome P450 2D6 (AID 891); further: nearly all actives have a fitted effect of over 60% in size; further: potency means the concentration at half of the fitted maximal effect
Cytochrome P450 2D6 (Homo sapiens), sequence (P10635 whole entry, looked up): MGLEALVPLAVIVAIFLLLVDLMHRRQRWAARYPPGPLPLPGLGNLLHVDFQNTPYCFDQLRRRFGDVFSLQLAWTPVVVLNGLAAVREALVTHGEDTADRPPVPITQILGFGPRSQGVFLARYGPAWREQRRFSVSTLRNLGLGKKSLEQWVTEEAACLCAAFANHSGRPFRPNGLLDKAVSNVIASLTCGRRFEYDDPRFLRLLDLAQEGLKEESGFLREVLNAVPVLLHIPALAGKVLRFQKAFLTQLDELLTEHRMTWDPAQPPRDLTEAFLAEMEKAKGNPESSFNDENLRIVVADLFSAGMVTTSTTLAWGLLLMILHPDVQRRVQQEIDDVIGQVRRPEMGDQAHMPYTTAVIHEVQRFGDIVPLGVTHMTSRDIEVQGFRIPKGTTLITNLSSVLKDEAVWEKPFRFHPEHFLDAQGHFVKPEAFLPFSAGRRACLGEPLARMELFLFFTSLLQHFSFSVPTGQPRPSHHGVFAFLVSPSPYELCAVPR
Method in brief: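 Human CYP2D6 (5 nM) with 30 uM Luciferin-ME EGE (at Km) in 100 mM KPO4, compound preincubated 10 min, then NADPH regeneration system for 60 min at room temperature. Luciferin read by luminescence; normalized to 1.43 uM quinidine.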

[8] = biological target: Cytochrome P450 2C19 (Homo sapiens) (UniProt P33261); test: qHTS Assay for Inhibitors and Substrates of Cytochrome P450 2C19 (AID 899); further: nearly all actives have a fitted effect of over 60% in size; further: potency means the concentration at half of the fitted maximal effect
Cytochrome P450 2C19 (Homo sapiens), sequence (P33261 whole entry, looked up): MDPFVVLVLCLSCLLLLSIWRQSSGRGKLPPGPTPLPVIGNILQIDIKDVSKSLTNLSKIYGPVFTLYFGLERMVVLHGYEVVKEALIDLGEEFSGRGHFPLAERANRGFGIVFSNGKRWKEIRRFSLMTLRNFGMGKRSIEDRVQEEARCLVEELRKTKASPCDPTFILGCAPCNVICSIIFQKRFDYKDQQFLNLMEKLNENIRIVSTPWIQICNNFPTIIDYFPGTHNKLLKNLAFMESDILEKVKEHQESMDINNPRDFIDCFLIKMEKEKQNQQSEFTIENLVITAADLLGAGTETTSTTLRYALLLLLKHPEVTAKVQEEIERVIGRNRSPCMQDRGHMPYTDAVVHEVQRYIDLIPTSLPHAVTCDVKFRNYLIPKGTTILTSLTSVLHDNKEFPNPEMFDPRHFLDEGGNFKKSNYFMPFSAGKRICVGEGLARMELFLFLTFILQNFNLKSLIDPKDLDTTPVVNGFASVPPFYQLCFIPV
Method in brief: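 Luminescent read-out of luciferin formed from Luciferin-H EGE (10uM, equal to KM). Enzyme 5nM in 50mM KPO4; compound added, 10 min at 37C, then NADPH regenerating system for 60 min at 37C. Full inhibition defined by 57uM ketoconazole.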

[9] = biological target: Cytochrome P450 3A4 (Homo sapiens) (UniProt P08684); test: qHTS Assay for Activators of Cytochrome P450 3A4 (AID 885); further: nearly all actives have a fitted effect of over 65% in size
Cytochrome P450 3A4 (Homo sapiens), sequence (P08684 whole entry, looked up): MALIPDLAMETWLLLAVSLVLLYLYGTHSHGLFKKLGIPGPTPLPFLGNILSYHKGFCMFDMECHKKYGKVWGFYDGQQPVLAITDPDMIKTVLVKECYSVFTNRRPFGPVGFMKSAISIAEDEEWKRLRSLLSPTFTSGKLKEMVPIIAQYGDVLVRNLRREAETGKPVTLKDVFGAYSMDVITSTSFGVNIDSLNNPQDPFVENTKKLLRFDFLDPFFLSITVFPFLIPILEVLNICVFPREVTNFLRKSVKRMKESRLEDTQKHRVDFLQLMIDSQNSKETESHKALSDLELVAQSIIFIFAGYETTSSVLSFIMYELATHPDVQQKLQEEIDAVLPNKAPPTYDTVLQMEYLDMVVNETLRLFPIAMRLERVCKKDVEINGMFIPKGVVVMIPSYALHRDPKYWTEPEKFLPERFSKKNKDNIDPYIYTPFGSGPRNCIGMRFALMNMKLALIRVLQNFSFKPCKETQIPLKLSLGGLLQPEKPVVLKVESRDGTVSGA
Method in brief: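 Human CYP3A4 (20 nM) with Luciferin-PPXE at 25 uM (its KM) in 200 mM KPO4; 10 min compound preincubation, then NADPH regeneration and 60 min reaction at RT. Luciferin read by luminescence; normalized to 57 uM ketoconazole full inhibition.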

## C[C@@H](CO)NC(=O)[C@H]1C=C2c3cccc4[nH]cc(c34)C[C@H]2N(C)C1
[1]
  Potency: 31.6 µM (active)
[2]
  Potency: > 46 µM
[3]
  Potency: > 46 µM
[4]
  outcome: inactive
[5]
  outcome: inactive
[6]
  Potency: inactive
[7]
  Potency: 12.6 µM (active)
[8]
  Potency: inactive

## CC(=O)[C@@H]1CC[C@@H]2[C@H]3CC[C@H]4C[C@@H](O)CC[C@]4(C)[C@@H]3C(=O)C[C@]21C
[5]
  outcome: inactive

## C[C@H]1CC[C@]2(NC1)O[C@@H]1C[C@@H]3[C@@H]4CC=C5C[C@H](O)CC[C@@]5(C)[C@H]4CC[C@@]3(C)[C@H]1[C@@H]2C
[1]
  Potency: inactive
[2]
  Potency: > 46 µM
[3]
  Potency: > 46 µM
[4]
  outcome: inactive
[6]
  Potency: inactive
[7]
  Potency: inactive
[8]
  Potency: inactive

## CN1[C@@H]2CC[C@H]1CC(O[C@@H](c1ccccc1)c1ccccc1N)C2 (some centres undefined)
[2]
  Potency: > 46 µM
[3]
  Potency: > 46 µM
[4]
  outcome: inactive
[5]
  outcome: inactive
[6]
  Potency: inactive
[9]
  Potency: inactive

## CC(C)n1cc2c3c(cccc31)[C@@H]1C[C@H](C(=O)O[C@@H](C)[C@H](C)O)CN(C)[C@H]1C2
[2]
  Potency: > 46 µM
[3]
  Potency: > 46 µM
[4]
  outcome: inactive

## O=C(CN1CCN(CCO)CC1)Nc1ccc(Cl)cc1C(=O)c1ccccc1
[2]
  Potency: > 20.6 µM

## CC[C@@]12CCCN3CC[C@@]4(c5ccc(OC)c(O)c5N(C(C)=O)[C@H]4CC1)[C@H]32
[1]
  Potency: inactive
[2]
  Potency: > 46 µM
[3]
  Potency: > 46 µM
[4]
  outcome: inactive
[5]
  outcome: inactive
[6]
  Potency: inactive
[8]
  Potency: 0.794 µM (active)

## COc1ccc(C[C@@H]2NC[C@H](O)[C@H]2OC(C)=O)cc1
[1]
  Potency: inactive
[2]
  Potency: > 46 µM
[3]
  Potency: > 46 µM
[4]
  outcome: inactive
[5]
  outcome: inactive
[6]
  Potency: inactive
[8]
  Potency: inactive

## CC(C)(O)[C@H]1[C@H]2OC(=O)[C@@H]1[C@]1(O)C[C@H]3O[C@]34C(=O)O[C@H]2[C@]14C (tested in a mixture with another compound)
[2]
  Potency: > 46 µM
[3]
  Potency: > 46 µM
[4]
  outcome: inactive
[5]
  outcome: inactive

## C[C@@]12CC[C@H](O)C[C@@H]1CC[C@H]1[C@H]2C[C@@H](O)[C@]2(C)[C@@H](C3=CC(=O)OC3)CC[C@@]12O
[1]
  Potency: inactive
[2]
  Potency: > 46 µM
[3]
  Potency: > 46 µM
[4]
  outcome: inactive
[6]
  Potency: inactive
[7]
  Potency: inactive
[8]
  Potency: inactive

## Ic1ccccc1CN[C@@H]1C2CCN(CC2)[C@H]1C(c1ccccc1)c1ccccc1
[1]
  Potency: 12.6 µM (active)
[2]
  Potency: > 46 µM
[3]
  Potency: > 46 µM
[4]
  outcome: inactive
[9]
  Potency: inactive
[7]
  Potency: 0.0631 µM (active)

## CC[C@]1(O)C(=O)OCc2c1cc1n(c2=O)Cc2cc3ccccc3nc2-1
[1]
  Potency: 5.01 µM (active)
[2]
  Potency: > 46 µM
[3]
  Potency: > 46 µM
[4]
  outcome: inactive
[6]
  Potency: inactive
[7]
  Potency: inactive
[8]
  Potency: inactive

## C[C@@H](Cc1cccc(C(F)(F)F)c1)NCCCc1ccccc1
[1]
  Potency: 3.98 µM (active)
[2]
  Potency: > 46 µM
[3]
  Potency: > 46 µM
[4]
  outcome: inactive
[9]
  Potency: inactive
[7]
  Potency: 0.0126 µM (active)
[8]
  Potency: 1.26 µM (active)

## Nc1c(C(=O)NCc2ccco2)c2nc3ccccc3nc2n1CCN1CCCCC1
[2]
  Potency: > 20.6 µM

## O=c1cccc2n1C[C@@H]1C[C@H]2CN2CCCC[C@H]12
[1]
  Potency: 1.26 µM (active)
[2]
  Potency: > 46 µM
[3]
  Potency: > 46 µM
[4]
  outcome: inactive
[5]
  outcome: inactive
[6]
  Potency: inactive

## CCN1C[C@@]2(COC(=O)c3ccccc3N3C(=O)C[C@H](C)C3=O)CC[C@H](OC)[C@@]34[C@@H]5CC6[C@@H](OC)C[C@@](O)([C@H]5[C@H]6OC)C(O)([C@@H]13)[C@@H](OC)[C@H]24
[1]
  Potency: inactive
[2]
  Potency: > 46 µM
[3]
  Potency: > 46 µM
[4]
  outcome: inactive
[5]
  outcome: inactive
[6]
  Potency: inactive
[7]
  Potency: inactive
[8]
  Potency: inactive

## C=CCCN1C[C@@H]2C[C@H](C1)c1cccc(=O)n1C2
[1]
  Potency: inactive
[2]
  Potency: > 46 µM
[3]
  Potency: > 46 µM
[4]
  outcome: inactive
[6]
  Potency: inactive
[7]
  Potency: inactive
[8]
  Potency: inactive

## O=C1C[C@H]2OCCC=C3CN4CC[C@@]56c7ccccc7N1[C@@H]5[C@H]2[C@H]3C[C@@H]46
[1]
  Potency: inactive
[2]
  Potency: > 46 µM
[3]
  Potency: > 46 µM
[4]
  outcome: inactive
[5]
  outcome: inactive
[6]
  Potency: inactive
[7]
  Potency: inactive
[8]
  Potency: inactive

## C=C(C)[C@H]1Cc2c(ccc3c2O[C@H]2COc4cc(OC)c(OC)cc4[C@@H]2C3=O)O1
[2]
  Potency: > 46 µM
[3]
  Potency: > 46 µM
[4]
  outcome: inactive
[5]
  outcome: inactive
[8]
  Potency: 2.51 µM (active)

## C=CCN1CC[C@]23c4c5ccc(O)c4O[C@@H]2C(=O)CC[C@@]3(O)[C@H]1C5
[5]
  outcome: inactive

## O=[N+]([O-])c1ccc(O[C@H]2O[C@@H](CO)[C@@H](O)[C@@H](O)[C@@H]2F)c([N+](=O)[O-])c1
[2]
  Potency: > 46 µM
[3]
  Potency: > 46 µM
[4]
  outcome: inactive
[5]
  outcome: inactive

## COc1ccc2[nH]c3c(c2c1)CCN=C3C
[2]
  Potency: > 20.6 µM
[3]
  Potency: > 20.6 µM
[5]
  outcome: inactive
[9]
  Potency: inactive
[7]
  Potency: 0.631 µM (active)

## CC(=O)N1C[C@@H]2C[C@H](C1)c1cccc(=O)n1C2
[1]
  Potency: inactive
[2]
  Potency: > 46 µM
[3]
  Potency: > 46 µM
[4]
  outcome: inactive
[5]
  outcome: inactive
[6]
  Potency: inactive
[7]
  Potency: inactive
[8]
  Potency: inactive
